From PubChem BioAssay come the findings set out here.

Results filed as inconclusive are left out. Active and inactive are the calls of the source.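 How the source made its calls, unless noted: active means viability at or below 30% in both replicate assays; inconclusive means viability at or below 30% in just one of the two assays; inactive means the rest.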

Assay [1] is described as follows: reducers of endogenous Her2 protein level, primary screen, SKBR3 breast tumor cells, AlphaScreen, ATP viability (AID 461;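 active means Her2 level under about 52% in both replicate screens, with viability over 70% of control, limit read from the data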;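 on Her2 level: lower value means less Her2 protein in the cells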;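 on viability: percent of carrier control wells set as 100% viability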). To be noted: 18-24 h, measured here: SKBR3 viability, ATP luminescence, at 10 µM.
Assay [2] concerns the target Receptor tyrosine-protein kinase erbB-2 (Homo sapiens) (UniProt P04626). The assay is described as above. To be noted: 18-24 h, at 10 µM, stronger effect = lower value.
The nature of assay [3]: SK-BR-3 cell growth inhibitors, pilot screen, 24 h, human (AID 572;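 active means viability at or below 10% of carrier control in both of two separate runs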;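 further: compound exposure lasted between 18 and 24 h rather than exactly 24 h; 100% = carrier-treated control wells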). Particulars: SK-BR-3 viability, CellTiter-Glo luminescence, at 10 µM, stronger effect = lower value.
Assay [4] is described as follows: HUVEC growth inhibition – cell-based, human, primary screen (AID 575).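 Further: 100% = median of untreated cell wells with 0.1% DMSO on each plate.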 To be noted: HUVEC proliferation, CellTiter-Glo luminescence, 72 h; at 10 µM; stronger effect = lower value.
The nature of assay [5]: growth inhibitors of H69AR lung tumor, primary screen, human, duplicate replicates (AID 580;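 active means viability at or under a set limit in both replicates, limit being median viability minus 3 SD, cut at about 48% in these data, passing the limit was not always enough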;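 further: 100% = mean luminescence of untreated wells and 0% = no signal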). Particulars: H69AR lung tumor cells viability, ATP luminescence, 72 h; at 10 µM; stronger effect = lower value.
A short description of assay [6]: reversal of MRP1-mediated doxorubicin resistance, pilot screen, H69AR cells, doxorubicin co-treatment (AID 601;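 active means viability loss from added drug above about 55%, and viability with drug at most 40%, in both replicates, limit read from the data, passing the limit was not always enough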). To be noted: CellTiter-Glo, 72 h, at 10 µM; for differential viability (reversal): stronger effect = higher value.
Assay [7] can be described thus: 384-well plate pilot, post-Golgi transport modulator project, inhibition of yeast transport mutant growth (AID 636; in the data active means inhibition above about 31%). Particulars: absorbance 615 nm, about 18 h, stronger effect = higher value.
Assay [8] can be described thus: growth suppression of yeast trafficking mutant, preliminary HTS, modulators of trafficking downstream of Golgi apparatus project, 1536-format plate, OD 615 nm (AID 637; in the data active means inhibition above about 30%). Particulars: yeast transport mutant growth, absorbance 615 nm, 18 h; stronger effect = higher value.
Assay [9] can be described thus: OD615 S. cerevisiae growth inhibition, permissive medium, pilot counter-assay, permissive growth control for S. cerevisiae lifespan shortening project (AID 705;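 active means growth inhibition above 25% in both replicates, a cutoff set 3 SD above the mean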). Particulars: OD615, 24 h, at 10 µM, stronger effect = higher value.
Assay [10] is described as follows: Restrictive medium S. cerevisiae growth inhibition, OD615, pilot screen of yeast lifespan reduction project, restrictive growth control (AID 706;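 active means growth inhibition above a set limit, 3 SD over mean compound inhibition, in both replicates, cut at about 43% in these data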;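 further: modified DeaD lifespan yeast strain shifted to restrictive glucose medium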). To be noted: OD615, 48 h, at 10 µM, stronger effect = higher value.
The nature of assay [11]: viability gain of MRP-1-high H69AR cells under doxorubicin, pilot screen, MRP-1 activator project, CellTiter-Glo, duplicate (AID 807;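 active means viability increase at or above a cutoff of the median across tested compounds plus 3 SD, cut at about 8.5% in these data, passing the limit was not always enough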;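 further: compound pretreatment 18-22 h then 72 h combined with doxorubicin; 0% = doxorubicin alone and 100% = vehicle without doxorubicin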). To be noted: H69AR viability with doxorubicin, CellTiter-Glo luminescence; at 10 µM; stronger effect = higher value.
Assay [12] in a line: growth suppression of beta-catenin knockout HCT116, pilot screen, human colon tumor cells (AID 823;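 active means cell viability at or below a set limit in both duplicate runs, the limit being the all-compound median minus 4 SD, cut at about 23% in these data, passing the limit was not always enough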;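 further: 0% = wells killed by 20 µM Hyamine and 100% = untreated DMSO cell wells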). To be noted: CellTiter-Glo, 60 h, at 10 µM, stronger effect = lower value.
The nature of assay [13]: growth suppression of PTEN-deleted HCT116, pilot screen, cell-based, HCT116 clonal line, CellTiter-Glo (AID 824;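 active means viability at or below 27.92% in each of two runs, the all-compound median minus 4 SD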;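 further: 0% = 20 µM Hyamine control and 100% = vehicle cell control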). To be noted: 60 h, at 10 µM, stronger effect = lower value.
Assay [14] is described as follows: inhibitors of the yeast RAM network, pilot screen, dse1pr::URA3 reporter, 5-FOA selection (AID 869;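 active means inhibition over a set limit, the all-compound mean plus 3 SD, in both replicate runs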;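 further: 0% = DMSO wells with no growth and 100% = 10 µM 1-NA-PP1 with full growth; RAM network block rescues cells from 5-FOA so hits raise OD615 growth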). To be noted: S. cerevisiae dse1pr::URA3 5-FOA growth, OD615, 2 d; at 10 µM; stronger effect = higher value; strain carries analog-sensitive mutant Cbk1 kinase.
Assay [15] can be described thus: RAM signaling pathway blockade in yeast – S. cerevisiae, Pdr1DBD-CYC8 efflux-inhibited sensitized strain, primary screen (AID 1298;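 active means RAM network inhibition above 8.4% in each of two replicates, 3 SD over the compound average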;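 further: 0% = DMSO untreated cells without growth and 100% = 10 µM 1-NA-PP1 full growth; higher means more yeast growth rescued from 5-FOA killing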). To be noted: S. cerevisiae cbk1-as DSE1-URA3 strain, 5-FOA growth OD615, 2 d; at 50 µM; stronger effect = higher value.
Where [16] appears, read: H69AR cells + 2 uM doxorubicin, measured here: viability with 2 uM doxorubicin, stronger effect = lower value.
Where [17] appears, read: H69AR cells, compound alone cytotoxicity.

Sequence of Receptor tyrosine-protein kinase erbB-2 (Homo sapiens) (P04626 whole entry, looked up): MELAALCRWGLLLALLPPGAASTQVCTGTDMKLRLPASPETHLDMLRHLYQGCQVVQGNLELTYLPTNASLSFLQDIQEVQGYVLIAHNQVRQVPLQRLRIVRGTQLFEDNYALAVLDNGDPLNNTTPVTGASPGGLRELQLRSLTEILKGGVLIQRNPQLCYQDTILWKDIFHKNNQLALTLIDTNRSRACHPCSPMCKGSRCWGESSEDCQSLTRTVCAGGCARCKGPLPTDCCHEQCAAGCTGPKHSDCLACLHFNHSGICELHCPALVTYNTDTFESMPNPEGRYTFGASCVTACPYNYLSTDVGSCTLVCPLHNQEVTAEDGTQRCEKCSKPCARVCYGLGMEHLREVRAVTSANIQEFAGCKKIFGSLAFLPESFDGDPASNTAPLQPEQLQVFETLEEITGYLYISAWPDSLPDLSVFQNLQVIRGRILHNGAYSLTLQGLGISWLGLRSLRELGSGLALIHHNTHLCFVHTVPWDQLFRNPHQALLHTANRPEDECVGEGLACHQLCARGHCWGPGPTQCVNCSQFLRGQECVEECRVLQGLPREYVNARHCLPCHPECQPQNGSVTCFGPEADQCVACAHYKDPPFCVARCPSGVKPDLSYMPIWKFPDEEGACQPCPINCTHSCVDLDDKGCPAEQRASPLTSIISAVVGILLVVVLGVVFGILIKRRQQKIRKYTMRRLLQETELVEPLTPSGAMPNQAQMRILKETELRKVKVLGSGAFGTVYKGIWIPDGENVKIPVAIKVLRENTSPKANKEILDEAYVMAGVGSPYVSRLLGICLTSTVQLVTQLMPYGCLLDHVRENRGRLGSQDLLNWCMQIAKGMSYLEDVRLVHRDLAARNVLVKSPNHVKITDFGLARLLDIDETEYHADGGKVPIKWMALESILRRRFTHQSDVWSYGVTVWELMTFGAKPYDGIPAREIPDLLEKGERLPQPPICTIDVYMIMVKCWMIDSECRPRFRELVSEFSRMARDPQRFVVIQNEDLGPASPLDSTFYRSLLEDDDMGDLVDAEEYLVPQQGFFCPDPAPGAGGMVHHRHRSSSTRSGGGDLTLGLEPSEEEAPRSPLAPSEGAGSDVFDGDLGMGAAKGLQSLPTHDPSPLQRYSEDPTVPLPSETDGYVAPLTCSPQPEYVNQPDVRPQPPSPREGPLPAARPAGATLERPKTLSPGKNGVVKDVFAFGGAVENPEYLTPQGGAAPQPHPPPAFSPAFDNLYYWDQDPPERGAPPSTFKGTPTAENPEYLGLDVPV

As for `CCOC(=O)c1cccc(NC(=O)CNS(=O)(=O)c2cccs2)c1`, the viability in [1] is 95.5%; in assay [3], 95.5% (inactive); in [4], 97% (inactive); in [5] it was 88.3% (inactive); in assay [6] (setting [16]), 90.4%; in assay [6] (setting [17]) it was 88.3%. Moreover, the viability in assay [12] is 102% (inactive); in assay [13], 97.7% (inactive). Moreover, the Her2 level in assay [2] was 92% (inactive). Further, the differential viability (reversal) in [6] (H69AR cells + 2 uM doxorubicin) was -2.06% (inactive). The inhibition in assay [7] is -8.36% (inactive); in [8], -5.71% (inactive); in [14], 1.43% (inactive). In addition, the results for the growth inhibition in [9] and in assay [10] were -0.595% (inactive) and -4.69% (inactive), respectively. Further, in [11], the viability increase was 0.66% (inactive). Besides, the RAM network inhibition in [15] was 0.44% (inactive).
For the compound `CCOCCn1c(CN2CCN(CC)CC2)nc2c1c(=O)n(C)c(=O)n2C`, the viability in assay [1] is 121%; in assay [3], 121% (inactive); in assay [4], 94.2% (inactive); in assay [5], 91.8% (inactive); in assay [6] (setting [16]), 87.1%; in [6] (setting [17]) it was 91.8%. Also, the viability is 103% (inactive) in [12] and 97.6% (inactive) in assay [13]. Besides, the Her2 level in [2] is 109% (inactive). Also, the differential viability (reversal) in assay [6] (H69AR cells + 2 uM doxorubicin) is 4.7% (inactive). Moreover, the inhibition in assay [7] was -1.6% (inactive); in assay [8], -4.33% (inactive); in assay [14], 1.31% (inactive). Further, the growth inhibition in assay [9] was 5.99% (inactive); in [10] it was 1.91% (inactive). Besides, in assay [11], the viability increase was -1.7% (inactive). Also, the RAM network inhibition in [15] is -1.34% (inactive).
Turning to `CCN(CCNC(=O)C1CCN(S(=O)(=O)c2cccc3cccnc23)CC1)c1ccccc1`, the viability in assay [1] is 87%; in assay [3], 87% (inactive); in assay [4], 79.7% (inactive); in [5], 98.3% (inactive); in assay [6] (setting [16]), 100%; in assay [6] (setting [17]), 98.3%. The viability in [12] is 94.4% (inactive); in assay [13], 82.9% (inactive). For the same compound, in [2], the Her2 level is 84.5% (inactive). The differential viability (reversal) in [6] (H69AR cells + 2 uM doxorubicin) is -2.15% (inactive). Further, the inhibition in assay [7] is -1.33% (inactive); in assay [8] it was 20.5% (inactive); in assay [14], 0.21% (inactive). Moreover, the growth inhibition in assay [9] is -5.29% (inactive); in assay [10], 8.53% (inactive). The viability increase in [11] was 1.51% (inactive). The RAM network inhibition in assay [15] is 5.91% (inactive).
Turning to `CCOC(=O)N1CCC(NC(=O)C2CCN(S(=O)(=O)c3cccc4cccnc34)CC2)CC1`, the viability is 90.5% in assay [1]; 90.5% (inactive) in [3]; 97.6% (inactive) in assay [4]; 94.8% (inactive) in assay [5]; 101% in assay [6] (setting [16]); 94.8% in assay [6] (setting [17]). Also, the viability in [12] was 91.4% (inactive); in [13], 92.9% (inactive). Also, the Her2 level in assay [2] was 97.5% (inactive). In addition, the differential viability (reversal) in assay [6] (H69AR cells + 2 uM doxorubicin) is -6.25% (inactive). Besides, the values for the inhibition in [7], in [8] and in [14] were -3.07% (inactive), -3.33% (inactive) and 1.02% (inactive), respectively. The growth inhibition in [9] is -5.04% (inactive); in assay [10] it was 3.31% (inactive). For the same compound, in [11], the viability increase was 0.29% (inactive). Moreover, the RAM network inhibition in [15] was 1.81% (inactive).
On to `CC(C)n1c(CN2CCN(C)CC2)nc2c1c(=O)n(C)c(=O)n2C`, for which the viability in assay [1] is 95.5%; in [3], 95.5% (inactive); in assay [4], 93.8% (inactive); in assay [5], 98.5% (inactive); in [6] (setting [16]), 89.2%; in assay [6] (setting [17]), 98.5%. Further, the viability in assay [12] is 101% (inactive); in assay [13] it was 103% (inactive). Moreover, the Her2 level in assay [2] is 86% (inactive). In assay [6] (H69AR cells + 2 uM doxorubicin), the differential viability (reversal) is 9.28% (inactive). Further, the inhibition in [7] was -7.57% (inactive); in assay [8], 1.8% (inactive); in assay [14], 0.885% (inactive). Also, the figures for the growth inhibition in assay [9] and in assay [10] were -7.82% (inactive) and 4.92% (inactive), respectively. In addition, the viability increase in [11] was 0.07% (inactive). Also, in assay [15], the RAM network inhibition was 5.22% (inactive).
